HepG2 tox: HepG2 cytotoxicity, counter-screen for TGF-b inhibitors. 0.76% of 410,000 active. HepG2 CAGA-GFP viability, ATP luminescence, 18 h. Potency, µM (doses to about 46.1 µM), inactives show at the top dose activity change, negative = cytotoxicity, most hits filed as cytotoxic
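HepG2 CAGA-GFP cells (1000/well, DMEM with 1% FBS) received compound, then TGF-beta at 500 pg/mL final, and were incubated 18 hours at 37 degrees C. Viability was read by CellTiter-Glo luminescence. Media-only wells were set as complete cell-killing and DMSO as no toxicity.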
RORgamma inh: ROR gamma (mouse) transcription inhibition | P51450 | Drosophila S2 Gal4-RORgamma UAS-luciferase reporter, 20 h | Potency, µM (highest dose often 53.6 µM), for inactives: top-dose activity change, negative = inhibition, actives largely listed as inhibitors | 5.4% of 310,000 active; further: on the % scale 0 is the no-effect control and ±100 the full control effect; nearly all actives have a fitted effect of over 60% in size
Target sequence (P51450 whole entry, looked up, the tested form may be a part): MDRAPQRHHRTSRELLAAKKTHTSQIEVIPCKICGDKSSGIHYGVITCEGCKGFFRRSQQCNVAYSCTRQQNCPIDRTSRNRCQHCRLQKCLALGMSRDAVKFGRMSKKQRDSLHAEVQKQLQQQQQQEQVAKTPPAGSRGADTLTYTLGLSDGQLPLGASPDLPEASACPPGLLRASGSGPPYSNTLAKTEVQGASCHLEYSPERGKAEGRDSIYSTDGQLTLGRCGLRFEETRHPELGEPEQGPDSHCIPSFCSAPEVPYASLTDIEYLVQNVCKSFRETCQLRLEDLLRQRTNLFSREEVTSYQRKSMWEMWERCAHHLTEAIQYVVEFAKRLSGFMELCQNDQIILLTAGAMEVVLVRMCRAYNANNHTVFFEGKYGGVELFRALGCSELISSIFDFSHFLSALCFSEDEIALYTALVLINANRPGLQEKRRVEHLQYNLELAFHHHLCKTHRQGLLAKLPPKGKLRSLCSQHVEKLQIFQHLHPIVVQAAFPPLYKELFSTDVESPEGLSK
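In this cell-based reporter format, copper sulfate (700 uM final) drives Gal4–ROR gamma fusion expression from a metallothionein promoter in Drosophila Schneider cells; compounds preincubated 1 hr, reporter read after 20 hr at ambient temperature.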
S2 tox: reduces viability in counter-screen for ATXN expression inhibitors | S2 cells (HEK-293 line with an ATXN2-luciferase reporter) viability, CellTiter-Fluor protease fluorescence, 24 h | Potency, µM (doses to about 56.7 µM), usual class: cytotoxic | 0.49% of 400,000 active; further: nearly all actives have a fitted effect of over 40% in size
TGFb SMAD3 inh: inhibitors of TGF-b signaling. 1.2% of 410,000 active. HepG2 CAGA-GFP TGF-b/SMAD3 reporter, GFP fluorescence, 18 h; TGF-beta stimulated, 500 pg/mL final. Potency, µM (doses to about 46.1 µM), for inactives: top-dose activity, negative = inhibition, most hits filed as inhibitors; further: on the % scale 0 is the no-effect control and ±100 the full control effect; nearly all actives have a fitted effect of over 65% in size
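Inhibition was scored as loss of TGF-beta-induced (500 pg/mL final, 18 hours, 37 degrees C) GFP in HEPG2 cells carrying a CAGA-GFP reporter, in DMEM with 1% FBS. Well GFP was summed per cell; Activity was normalised to unstimulated and stimulated DMSO wells, then concentration-response fitting.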
ATXN2 expr inh: reduces ATXN2 reporter expression in HEK-293 cells; HEK-293 ATXN2-luciferase reporter, luminescence, 24 h; Potency, µM (series often up to 57 µM), for the others: at the highest dose activity change, negative = inhibition, usual class: inhibitors; 0.72% of 360,000 active; AID 1745845; further: on the % scale 0 is the no-effect control and ±100 the full control effect; nearly all actives have a fitted effect of over 55% in size
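qHTS (up to 57 uM final) was run with 24 h compound exposure of reporter cells at 37 °C. Each well was multiplexed: SteadyGlo luminescence measured ATXN2-luciferase expression after a fluorogenic Gly-Phe-AFC viability readout (25 uM final).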
VP16 counter: Gal4-VP16 reporter inhibition counter-screen. 3.5% of 310,000 active. Potency, µM (top dose mostly 53.6 µM), for inactives: at the highest dose activity, negative = inhibition, actives largely listed as inhibitors. Drosophila S2 Gal4-VP16 UAS-luciferase, luminescence, 20 h;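 further: Gal4-VP16 expression switched on by copper sulfate through the metallothionein promoter; on the % scale 0 is the no-effect control and ±100 the full control effect; nearly all actives have a fitted effect of over 50% in size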
* = called active by the depositor; i = inactive; ? = inconclusive; nt = not tested or not shown; [ ] = dose if it differs, or a comment. An excerpt weighted towards active compounds, which were near 6.3% of everything screened. The call rests on the fitted dose curve; in most records, active means well fitted curve in the direction sought with a large enough effect; inconclusive means small, poorly fitted or top-dose-only effect, or another doubt; inactive means no such curve, though single readings can be large; an effect the other way counts as inactive or inconclusive. Potency means the concentration at half of the fitted maximal effect.

SMILES | HepG2 tox | RORgamma inh | S2 tox | TGFb SMAD3 inh | ATXN2 expr inh | VP16 counter
O=C(CCN1C(=O)c2ccccc2C1=O)NC(=S)Nc1ccccc1 | -1.0% | 12.6µM* | i | 2.6% | 17.3% | ?
C=CC[n+]1c(/C=C2\C=Cc3cc(C)ccc3N2CC)ccc2ccccc21 | 14.1µM* | ? | 7.94µM* | 3.98µM* | nt | 3.16µM*
O=C(N/N=C/c1ccccn1)c1ccncc1 | 3.0% | 0.9% | i | 6.6% | nt | 3.4%
COc1cccc(NC(=O)Nc2nc(-c3ccc(OC)c(OC)c3)cs2)c1 | 15.8µM* | ? | 8.91µM* | 11.2µM* | 3.16µM* | ?
CCOC(=O)c1ccccc1OCc1cc(C2Nc3ccccc3C(=O)N2c2cccc3ccccc23)ccc1OC (stereo not drawn) | 3.0% | nt | nt | 2.0% | nt | nt
O=C(Nc1nnc(-c2ccc(Cl)cc2)o1)Nc1ccccc1Cl | -5.4% | -4.9% | i | -4.5% | -13.0% | -3.9%
Cc1ccc(Nc2nc(N)nc(CSc3nc4ccccc4s3)n2)cc1 | -62.9% | -39.3% | nt | 12.6µM* | ? | -18.5%
COc1ccc(-c2cn3c(C)c(C(=O)Nc4cc(NC(C)=O)ccc4OC)sc3n2)cc1 | -0.7% | 12.6µM* | i | -4.2% | 17.1% | ?
COC(=O)c1cc(Cl)ccc1NS(=O)(=O)C(F)(F)F | nt | nt | i | nt | 10.7% | nt
Cc1nn(-c2ccccc2)c2sc(C(=O)Nc3cccc(O)c3)cc12 | -106.3% | nt | ? | ? | ? | nt
NC(=Nc1ccccc1)N(c1ccccc1)c1ccccc1 | 2.1% | nt | i | 26.1% | -14.2% | nt
Cc1ccc([N+](=O)[O-])cc1NC(=S)NC(=O)c1c(Cl)cnn1C | 6.9% | nt | i | 3.0% | -4.9% | nt
O=C(CCCN1C(=O)/C(=C/c2cccs2)SC1=S)Nc1cccnc1 | -2.2% | 7.2% | i | 0.0% | 9.2% | -7.2%
COc1ccccc1NC(=S)N(c1ccccc1)C(C)C | -4.1% | ? | i | 1.5% | 0.4% | -4.5%
O=C(NCc1cccs1)c1cccc2c(-c3cccnc3)coc12 | 1.1% | nt | i | -0.4% | 4.1% | nt
S=C(NCCC1=CCCCC1)Nc1ccc(Cl)cc1 | -23.7% | 3.55µM* | i | -5.6% | 7.8% | ?
COC(=O)COc1ccc(S(=O)(=O)NCc2ccncc2)cc1 | 6.1% | ? | i | ? | 1.8% | 2.82µM*
O=C(COC(=O)c1ccccc1)Nc1ncc([N+](=O)[O-])s1 | -9.1% | nt | i | -23.6% | 19.0% | nt
Cc1cc(C)cc(NC(=S)Nc2ccccn2)c1 | -44.4% | 1.12µM* | i | ? | 32.0% | 4.47µM*
CCOC(=O)c1cc2c(ccn2C)n1CC(=O)N1CCCC(C)C1 (stereo not drawn) | -15.5% | 1.7% | ? | -5.3% | -5.7% | -1.9%
COc1cc(CNCCc2c[nH]c3ccccc23)ccc1OCc1ccccc1F | 12.6µM* | ? | ? | ? | ? | ?
CC(=O)N(C)C1(c2ccccc2)CCN(CCC[C@]2(c3ccc(Cl)c(Cl)c3)CCCN(C(=O)c3ccccc3)C2)CC1 | nt | nt | nt | nt | 21.7µM* | nt
Cc1ccc(NC(=O)Nc2nnc(N(C)Cc3ccccc3)s2)cc1 | -26.8% | nt | nt | ? | nt | nt
Fc1ccc(C2=NNC(=NCc3ccccc3)SC2)cc1F | 10.3% | 14.1µM* | i | ? | -16.7% | -26.0%
CN(C)C(=S)NC(=O)C(c1ccccc1)c1ccccc1 | 6.9% | 1.41µM* | i | 10.9% | 3.2% | ?
SMILES | HepG2 tox | RORgamma inh | S2 tox | TGFb SMAD3 inh | ATXN2 expr inh | VP16 counter
Nc1nc(SCC(=O)Nc2ccc3c(c2)OCO3)n[nH]1 | 10µM* | -27.4% | i | -1.5% | 8.1% | -0.5%
Cn1c(=O)n(-c2ccc(C(C)(C)C#N)cc2)c2c3cc(-c4cnc5ccccc5c4)ccc3ncc21 | -15.0%[92.2 µM] | nt | nt | ? | ? | nt
Cc1noc(C)c1-c1nc(Nc2ccncc2)c2ccccc2n1 | nt | 8.91µM* | nt | nt | nt | -2.9%
CC(Nc1nc(-c2ccccc2)nc2ccccc12)c1ccccc1 (stereo not drawn) | -27.8% | 28.2% | ? | ? | -5.6% | -4.1%
COc1ccc(NC(=O)c2ccc(NC(=O)CCS(=O)(=O)c3cccs3)cc2)cc1Cl | -63.9% | nt | nt | ? | ? | nt
CCn1c(SCC(=O)NNC(=S)Nc2ccc(C)cc2)nnc1-c1ccc(Cl)cc1 | -14.1% | 3.55µM* | i | ? | -11.7% | 1.41µM*
COc1cccc(-c2nc3nc(C)cc(C)n3c2NC2CCCC2)c1 | nt | nt | ? | nt | -8.0% | nt
COc1ccc(CCN(C)C(=S)NC(=O)c2ccc(F)cc2Cl)cc1OC | 15.3% | 1.58µM* | i | 0.7% | -1.6% | 3.98µM*
O=C(NCc1ccccc1F)C(=O)NCC(c1ccco1)S(=O)(=O)c1ccccc1 (stereo not drawn) | -22.0% | nt | nt | -25.4% | nt | nt
Cc1ccc2nc(NC(=O)c3cccs3)sc2c1 | -50.7% | ? | ? | -5.0% | -52.3% | -29.8%
S=C(NCCN1CCOCC1)N/N=C/c1c2ccccc2cc2ccccc12 | -23.8% | ? | i | -7.6% | -12.5% | ?
COc1ccc(CNCC(O)COc2cccc3c2OC(C)(C)C3)cc1 (stereo not drawn) | -26.8% | -12.0% | i | -9.7% | -17.5% | 10µM*
Cc1nc(-c2ccc(F)cc2)c(CC(=O)N(C)CC(=O)Nc2cccc(F)c2)s1 | -15.8% | nt | ? | -4.8% | nt | nt
CC(NC(=O)c1cnc2ccccc2n1)c1ccccc1 (stereo not drawn) | -6.6% | ? | i | -2.1% | 18.7% | 7.7%
Cc1ccc(CNCCCSc2nc(C)cc(C)n2)cc1 | -28.1% | ? | i | 0.5% | -10.4% | 2µM*
O=C(N/N=C/c1cn(-c2ccccc2)nc1-c1cccnc1)c1ccc(F)cc1 | -40.1% | 2.82µM* | ? | -2.4% | -25.7% | 3.98µM*
COc1ccc(OC)c(CCNc2nc3ccccc3c3nc(-c4cccnc4)nn23)c1 | -3.9% | nt | nt | ? | nt | nt
O=C(NC(=S)NC(CO)Cc1ccccc1)c1ccc(F)cc1 (stereo not drawn) | -21.2% | 11.2µM* | i | -14.4% | 7.9% | ?
N#C/C(=C(/O)c1ccc(-c2cccc([N+](=O)[O-])c2)o1)c1nc2ccccc2s1 | -72.1% | -96.8% | i | 12.6µM* | 22.7% | ?
Cc1nn(C)cc1CNc1nc(C)c(-c2ccn(CC3COc4ccccc4O3)n2)s1 (stereo not drawn) | nt | nt | i | nt | nt | nt
COc1ccc(-c2csc(CCn3nc(C)cc3C)n2)cc1OC | 2.3% | 16.2% | i | 18.0% | 2.2% | -0.9%
O=[N+]([O-])c1ccc(/C=C2\C=C(C(O)c3ccc([N+](=O)[O-])cc3)c3ccccc32)cc1 (stereo not drawn) | -20.5% | nt | nt | 7.08µM* | nt | nt
COCCNC(=S)N/N=C/c1c2ccccc2cc2ccccc12 | -9.2% | 7.08µM* | i | ? | 2.3% | ?
